For 21 compounds, growth inhibition results are on record in PubChem BioAssay (NCI).

This is part of a sample that, as a whole, favours compounds with a hit. Of some 79,000 tested, about 15% had one in any assay. Values without a mark were called inactive. Active and inactive are the calls of the source. No stated cut-off is given here; in the data, active means growth inhibition above about 70%; inactive means the rest.

Test [1] can be described thus: NCI Yeast Anticancer Drug Screen. Data for the rad50 strain (AID 155).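 Further: 0% = growth of vehicle-only cultures of the same strain.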 To be noted: S. cerevisiae rad50 strain growth inhibition; at 50.0 µM; hits give high values. Put shortly: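 Inhibition values express reduced yeast growth in compound-treated cultures relative to vehicle-treated controls.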
Test [2] in a line: NCI Yeast Anticancer Drug Screen. Data for the mec2-1 strain (AID 157). The settings on record: S. cerevisiae mec2-1 strain, at 50.0 µM, hits give high values. The gist of the method:
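Strain: mec2-1 (DNA repair/cell cycle alteration). Compound exposure, then growth measured; inhibition expressed relative to vehicle.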

Test [3] can be described thus: NCI Yeast Anticancer Drug Screen. Data for the sgs1 mgt1 strain (AID 161).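 Further: 0% = growth of cultures given vehicle only.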 The settings on record: S. cerevisiae sgs1 mgt1 strain, at 50.0 µM, hits give high values. The gist of the method: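 Genetically altered yeast, compound exposure, growth inhibition relative to vehicle.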
Test [4] can be described thus: NCI Yeast Anticancer Drug Screen. Data for the cln2 rad14 strain (AID 165).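 Further: 0% = growth equal to vehicle treated cultures.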 To be noted: S. cerevisiae cln2 rad14 strain, at 50.0 µM, hits give high values. Put shortly: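 Compounds are applied to the cln2 rad14 yeast strain, and growth is then compared with that of vehicle-treated cultures to give inhibition.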
A short description of test [5]: NCI Yeast Anticancer Drug Screen. Data for the bub3 strain (AID 167). To be noted: S. cerevisiae bub3 mutant strain, at 50.0 µM, hits give high values. The gist of the method:
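Steps: expose the mutant yeast strain to compound; grow alongside vehicle-treated cultures; measure growth; express inhibition against the vehicle cultures.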

A short description of test [6]: NCI Yeast Anticancer Drug Screen. Data for the mlh1 rad18 strain (AID 175). The settings on record: S. cerevisiae mlh1 rad18 strain growth inhibition; at 50.0 µM; hits give high values. The gist of the method:
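Read-out is yeast growth inhibition, calculated against vehicle-only controls. The compound was applied to a strain engineered with DNA damage repair alterations.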

For `CCCCCCn1ncc(=O)[nH]c1=O`, the growth inhibition is 4.2% in test [1]; -6.7% in test [2]; 2.75% in test [3]; -40.8% in test [4]; 6.6% in test [5]; 8.9% in test [6].

In the case of `COc1ccc(-c2cc3cc(Cl)cc(Cl)c3oc2=O)cc1OC`, the growth inhibition is -13.6% in test [1]; -8.6% in test [2]; -17.8% in test [3]; -4.85% in test [4]; -3.25% in test [5]; -16.1% in test [6].

For the compound `CN(C)c1ccc(/C=N/NC(=S)Nc2cccc3cccnc23)cc1`, the growth inhibition in test [1] was 18.6%; in test [2], -3.05%; in test [3], 1.4%; in test [4] it was 20.3%; in test [5], 20.6%; in test [6], -2.8%.

Regarding `CCOC(=O)c1oc2cc(O)cc(O)c2c(=O)c1-c1ccc(OC)cc1`, the growth inhibition is 7.8% in test [1]; -30.4% in test [2]; 11.6% in test [3]; 11.1% in test [4]; 3.1% in test [5]; 0.35% in test [6].

As for `CC(C)OC1(c2ccccc2)c2cccc3cccc(c23)C1(O)c1ccccc1` (stereo unspecified), the growth inhibition in test [1] is 18.2%; in test [2], -3.6%; in test [3], 22.8%; in test [4], 7.7%; in test [5], 3.35%; in test [6], 6.75%.

`Oc1ccc(C=Nc2ccccc2)c(O)c1O`: the growth inhibition in test [1] was -12.7%; in test [2], -24.4%; in test [3], -4.9%; in test [4] it was -7.25%; in test [5] it was -9.7%; in test [6] it was 6.2%.

Regarding `COc1nc(NC2OC(CO)C(O)C(O)C2O)c(C(C)=O)c(=O)[nH]1` (stereo unspecified), the growth inhibition in test [1] is 2.8%; in test [2] it was 1.05%; in test [3] it was 12.6%; in test [4] it was -0.1%; in test [5], -14.8%; in test [6], -3.95%.

Turning to `COCCc1c2ccccc2cc2ccccc12`, the growth inhibition in test [1] is 24.9%; in test [2] it was 3.2%; in test [3] it was 10.4%; in test [4], 7.65%; in test [5], -22.1%; in test [6], 17.8%.

In the case of `c1ccc2c(c1)cc1ccc3cc4ccccc4c4nnc2c1c34`, the growth inhibition in test [1] is -23.1%; in test [2], -7.3%; in test [3] it was -10.2%; in test [4] it was -16.8%; in test [5] it was -11.9%; in test [6], -14.6%.

Turning to `NCC(=O)N1CCCC1C(=O)O` (stereo unspecified), the growth inhibition in test [1] was -9.8%; in test [2] it was -6.3%; in test [3], -0.7%; in test [4] it was -24.4%; in test [5], 0.05%; in test [6], -6.2%.

Take `COc1cc(NC(C)CNC(C)C)c2ncccc2c1` (stereo unspecified): the growth inhibition in test [1] was -15.7%; in test [2] it was -4.85%; in test [3] it was -2.1%; in test [4], -34%; in test [5], 7%; in test [6], 2.1%.

For `COC12C=CC(CC1)C(C)(C)C2=O` (stereo unspecified), the growth inhibition is 8.85% in test [1]; -4.7% in test [2]; -3.9% in test [3]; 3.2% in test [4]; -3.05% in test [5]; -0.55% in test [6].

On to `CC/C(Cl)=N\OC(=O)Nc1ccccc1OC(F)(F)F`, for which the growth inhibition in test [1] was -24.1%; in test [2], -15.4%; in test [3] it was 87.2% (active); in test [4], -13.6%; in test [5] it was 18.6%; in test [6], -89.6%.

Regarding `Cc1nn(-c2nc(-c3ccccc3)cs2)c(C)c1C`, the growth inhibition is -6.05% in test [1]; -8.6% in test [2]; -20.6% in test [3]; 2.9% in test [4]; -0.5% in test [5]; -8.2% in test [6].

For the compound `CCCCCCCCCCCCCCCCc1c(C)ncn(C)c1=O`, the growth inhibition in test [1] is -13.9%; in test [2], 2%; in test [3], 5.4%; in test [4], -8.15%; in test [5], -9.2%; in test [6], -49%.

For `C[n+]1ccc(/C=C/c2ccnc3c(O)cccc23)cc1`, the growth inhibition in test [1] was 17.5%; in test [2], 11.7%; in test [3] it was -13.4%; in test [4] it was -7.3%; in test [5], -7.4%; in test [6] it was 18%.

Turning to `CS(=O)(=O)N1C=CC2C(C=C1)C1(c3ccccc3)OC2(c2ccccc2)c2ccccc21` (stereo unspecified), the growth inhibition in test [1] is -9.75%; in test [2] it was -9.25%; in test [3] it was 0.35%; in test [4] it was -39.7%; in test [5], 2.95%; in test [6] it was -19.5%.

In the case of `CCCCCCC(C(=O)O)C(=O)O`, the growth inhibition is -20.8% in test [1]; -15.4% in test [2]; 23.6% in test [3]; 13.2% in test [4]; 1.15% in test [5]; -5.6% in test [6].

As for `O=C(O)c1ccccc1C(=O)OCC1CCc2ccccc2C1` (stereo unspecified), the growth inhibition in test [1] is 5.45%; in test [2], 26.8%; in test [3], 28.3%; in test [4], 33%; in test [5] it was 51.4%; in test [6], 9.2%.

For the compound `COc1cccc2c1C(CO)N1C(C#N)C3CC(C(=O)O)C(C1C2)N3C` (stereo unspecified), the growth inhibition was 0.25% in test [1]; -5.9% in test [2]; -28.3% in test [3]; 3.4% in test [4]; 8% in test [5]; -2.45% in test [6].

`[O-][n+]1cccc(CO)c1`: the growth inhibition in test [1] is -17.9%; in test [2], -47.9%; in test [3] it was -25.1%; in test [4] it was 6.05%; in test [5], -15%; in test [6], -4.35%.
